PubChem BioAssay (NCATS)
Values joined by “and” are separate entries in the source; they are usually repeats but may differ in a detail not shown here. Identical values can stand only once. Results filed as inconclusive are left out. Unmarked numbers belong to inactive results. Active and inactive are the calls of the source. Calls come from the whole dose curve; as a rule, active = well fitted curve in the direction sought with a large enough effect; inconclusive = small, poorly fitted or top-dose-only effect, or another doubt; inactive = no such curve, though single readings can be large; an effect the other way counts as inactive or inconclusive.
Potency is the fitted concentration of half-maximal effect.

Test: qHTS of pediatric cancer cell lines to identify multiple opportunities for drug repurposing: Confirmatory screen for SJ-GBM2 cells (AID 1347116); note: nearly all actives have a fitted effect of over 60% in size;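 for activity change, negative = cytotoxic: plate controls were DMSO for no effect and bortezomib for full effect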
Conditions: SJ-GBM2 glioblastoma cells, viability; series mostly up to 45.9 µM; activity change, negative = cytotoxic: at the top concentration
Method in brief: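 Viability measured as metabolically active cells via CellTiter-Glo luminescence following 48 hours of compound exposure, 11-point dilutions in confirmatory testing. 500-1,000 cells/well plated 5 hours before dosing; controls were DMSO and 2.3 µM bortezomib.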
With CO[C@H]1C=CC=C(C)C(=O)NC2=CC(=O)C(NCCN(C)C)=C(C[C@@H](C)C[C@H](OC)[C@@H](O)[C@@H](C)C=C(C)[C@@H]1OC(N)=O)C2=O the “activity change, negative = cytotoxic” value was 26.9%.
With COc1cc(N2CCC(N3CCN(C)CC3)CC2)ccc1Nc1ncc(Cl)c(Nc2ccccc2S(=O)(=O)C(C)C)n1 the Potency was 23300 nM (active).
For Nc1ncnc2c1ncn2[C@@H]1O[C@@H](CO)[C@H](O)[C@H]1O, the “outcome” value was “inactive [at 29.5 µM]”.
In the case of O=C(O)c1ccc(-c2c[nH]c3ncc(-c4ccccc4)cc23)cc1C1CCCC1, the “activity change, negative = cytotoxic” value is reported as -6.22%.
In the case of CC1(C)O[C@H]2C[C@@H]3[C@H]4CCC5=CC(=O)C=C[C@]5(C)[C@@]4(F)[C@@H](O)C[C@]3(C)[C@]2(C(=O)CO)O1, the “activity change, negative = cytotoxic” value is reported as 12.6%.
In the case of CC1(C)S[C@H]2[C@H](NC(=O)[C@@H](N)c3ccc(O)cc3)C(=O)N2[C@@H]1C(=O)O, the “activity change, negative = cytotoxic” value is reported as 6.44%.
With CCc1ccc(OCc2ccccc2C(=O)Nc2ccc3nc(C)cc(N)c3c2)cc1 the Potency was 11700 nM (active).
For O=c1cc(-c2ccc(O)cc2)oc2cc(O)cc(O)c12, the “activity change, negative = cytotoxic” value was -9.12%.
For COc1cc2ncnc(Nc3ccc(F)c(Cl)c3)c2cc1OCCCN1CCOCC1, the Potency was 2400 nM (active).
For CC1(C)CCC(CN2CCN(c3ccc(C(=O)NS(=O)(=O)c4ccc(NCC5CCOCC5)c([N+](=O)[O-])c4)c(Oc4cnc5[nH]ccc5c4)c3)CC2)=C(c2ccc(Cl)cc2)C1, the “activity change, negative = cytotoxic” value was 11.7%.
For CN(C)C1CCN(C(=O)c2ccc(NC(=O)Nc3nc(N4CCOCC4)nc(N4CCOCC4)n3)cc2)CC1, the Potency was 1470 nM (active).
In the case of CO[C@H]1C(=O)[C@]2(C)[C@@H](OC)C[C@H]3OC[C@@]3(OC(C)=O)[C@H]2[C@H](OC(=O)c2ccccc2)[C@]2(O)C[C@H](OC(=O)[C@H](O)[C@@H](NC(=O)OC(C)(C)C)c3ccccc3)C(C)=C1C2(C)C, the “activity change, negative = cytotoxic” value is reported as -27.3%.
With NC1=N[C@@]2(c3cc(NC(=O)c4ccc(F)cn4)ccc3F)COC[C@@H]2CS1 the “outcome” value was “inactive”.
For NS(=O)(=O)c1cccc2c1C(=O)c1cccc(O)c1C2=O, the Potency was 4140 nM (active).
With O=C1c2ccccc2-[n+]2ccc3c([nH]c4ccccc43)c21 the Potency was 2610 nM (active).
For C=C1C(=O)[C@@]23C(CC[C@@H]1[C@H]2O)[C@@]12CO[C@]3(O)[C@@H](O)[C@@H]1C(C)(C)CC[C@@H]2O (some centres undefined), the Potency was 20800 nM (active).
For O=C1NC(=O)C(=Cc2ccc3c(c2)OC(F)(F)O3)S1, the “outcome” value was “inactive”.
In the case of O=C1C(Cl)=C(NCCN2CCOCC2)C(=O)c2ncccc21, the Potency is reported as 14700 nM (active).
In the case of CC(C)(C(=O)NCC(F)(F)C(F)(F)F)C(=O)N[C@@H]1C(=O)Nc2ccccc2-c2ccccc21, the “activity change, negative = cytotoxic” value is reported as -10.6%.
In the case of CC(C)n1nc(-c2ccc3oc(N)nc3c2)c2c(N)ncnc21, the Potency is reported as 165 nM (active).

Test: qHTS of pediatric cancer cell lines to identify multiple opportunities for drug repurposing: Confirmatory screen for TC32 cells (AID 1347118);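 note: cells exposed to compound for 48 h before the read; nearly all actives have a fitted effect of over 65% in size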; for activity change, negative = cytotoxicity: % is set by controls: 0 for no effect and ±100 for the full control effect
Conditions: TC32 Ewing sarcoma cells viability qHTS; series mostly up to 45.9 µM; activity change, negative = cytotoxicity: at the top concentration
Method in brief: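 TC32 cells, 500-1,000/well in growth medium, compound-treated 48 h at 37 °C; viability from CellTiter-Glo luminescence. Primary screen: MIPE 11-point (0.78 nM–46 µM final), NPC 8-point (0.59 nM–46 µM final); confirmatory at 11-point dilutions.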
In the case of OC[C@H]1O[C@@H](n2cnc3c2NC=NC[C@@H]3O)C[C@H]1O, the Potency is reported as 8.27 µM (active).
For COc1cc(N2CCC(N3CCN(C)CC3)CC2)ccc1Nc1ncc(Cl)c(Nc2ccccc2S(=O)(=O)C(C)C)n1, the Potency was 1.85 µM (active).
For Nc1ncnc2c1ncn2[C@@H]1O[C@@H](CO)[C@H](O)[C@H]1O, the “activity change, negative = cytotoxicity” value was -28.2% [at 29.6 µM].
For O=C(O)c1ccc(-c2c[nH]c3ncc(-c4ccccc4)cc23)cc1C1CCCC1, the “activity change, negative = cytotoxicity” value was -12.1%.
With CC1(C)S[C@H]2[C@H](NC(=O)[C@@H](N)c3ccc(O)cc3)C(=O)N2[C@@H]1C(=O)O the “activity change, negative = cytotoxicity” value was -3.03%.
With CCc1ccc(OCc2ccccc2C(=O)Nc2ccc3nc(C)cc(N)c3c2)cc1 the Potency was 1.17 µM (active).
With CCOc1ccc(Nc2nc(-c3c(C)nc4ccccn34)cs2)cc1 the Potency was 0.117 µM (active).
For COc1cc2ncnc(Nc3ccc(F)c(Cl)c3)c2cc1OCCCN1CCOCC1, the Potency was 33.9 µM (active).
In the case of CC1(C)CCC(CN2CCN(c3ccc(C(=O)NS(=O)(=O)c4ccc(NCC5CCOCC5)c([N+](=O)[O-])c4)c(Oc4cnc5[nH]ccc5c4)c3)CC2)=C(c2ccc(Cl)cc2)C1, the “activity change, negative = cytotoxicity” value is reported as -3.93%.
In the case of CN(C)C1CCN(C(=O)c2ccc(NC(=O)Nc3nc(N4CCOCC4)nc(N4CCOCC4)n3)cc2)CC1, the Potency is reported as 0.0657 µM (active).
With CC[C@]1(O)C[C@@H]2CN(CCc3c([nH]c4ccccc34)[C@@](C(=O)OC)(c3cc4c(cc3OC)N(C)[C@H]3[C@@](O)(C(=O)OC)[C@H](OC(C)=O)[C@]5(CC)C=CCN6CC[C@]43[C@@H]65)C2)C1 the Potency was 465 nM (active) and 827 nM (active).
For CO[C@H]1C(=O)[C@]2(C)[C@@H](OC)C[C@H]3OC[C@@]3(OC(C)=O)[C@H]2[C@H](OC(=O)c2ccccc2)[C@]2(O)C[C@H](OC(=O)[C@H](O)[C@@H](NC(=O)OC(C)(C)C)c3ccccc3)C(C)=C1C2(C)C, the Potency was 0.0033 µM (active).
In the case of NC1=N[C@@]2(c3cc(NC(=O)c4ccc(F)cn4)ccc3F)COC[C@@H]2CS1, the “activity change, negative = cytotoxicity” value is reported as -0.263%.
With NS(=O)(=O)c1cccc2c1C(=O)c1cccc(O)c1C2=O the Potency was 0.827 µM (active).
For O=C1c2ccccc2-[n+]2ccc3c([nH]c4ccccc43)c21, the Potency was 1.31 µM (active).
For C=C1C(=O)[C@@]23C(CC[C@@H]1[C@H]2O)[C@@]12CO[C@]3(O)[C@@H](O)[C@@H]1C(C)(C)CC[C@@H]2O (some centres undefined), the Potency was 13.1 µM (active).
In the case of CC(=O)Nc1ccc([C@H](C)C(=O)Nc2ncc(C(C)C)s2)cc1, the Potency is reported as 7.37 µM (active).
With O=C1C(Cl)=C(NCCN2CCOCC2)C(=O)c2ncccc21 the Potency was 1.04 µM (active).
In the case of CC(C)n1nc(-c2ccc3oc(N)nc3c2)c2c(N)ncnc21, the Potency is reported as 0.0465 µM (active).
